# Source: PubChem BioAssay AID504339 (National Center for Advancing Translational Sciences (NCATS), 2011)
# Among all 390,000 compounds or so, about 17,000 (4.4%) were called active. A call without a number means that no potency is given here. Another 8% or so got no clear call; they are omitted. Calls follow the shape of the dose curve; as a rule, active = well fitted inhibition curve with a large enough effect; inconclusive = small, poorly fitted or top-dose-only effect; inactive = no such curve, though single readings can be large or run the other way. The full list was thinned out, with actives kept by preference.
# Biological target: Lysine-specific demethylase 4A (Homo sapiens) (UniProt O75164)
# Sequence (O75164 whole entry, looked up, the tested form may be a part): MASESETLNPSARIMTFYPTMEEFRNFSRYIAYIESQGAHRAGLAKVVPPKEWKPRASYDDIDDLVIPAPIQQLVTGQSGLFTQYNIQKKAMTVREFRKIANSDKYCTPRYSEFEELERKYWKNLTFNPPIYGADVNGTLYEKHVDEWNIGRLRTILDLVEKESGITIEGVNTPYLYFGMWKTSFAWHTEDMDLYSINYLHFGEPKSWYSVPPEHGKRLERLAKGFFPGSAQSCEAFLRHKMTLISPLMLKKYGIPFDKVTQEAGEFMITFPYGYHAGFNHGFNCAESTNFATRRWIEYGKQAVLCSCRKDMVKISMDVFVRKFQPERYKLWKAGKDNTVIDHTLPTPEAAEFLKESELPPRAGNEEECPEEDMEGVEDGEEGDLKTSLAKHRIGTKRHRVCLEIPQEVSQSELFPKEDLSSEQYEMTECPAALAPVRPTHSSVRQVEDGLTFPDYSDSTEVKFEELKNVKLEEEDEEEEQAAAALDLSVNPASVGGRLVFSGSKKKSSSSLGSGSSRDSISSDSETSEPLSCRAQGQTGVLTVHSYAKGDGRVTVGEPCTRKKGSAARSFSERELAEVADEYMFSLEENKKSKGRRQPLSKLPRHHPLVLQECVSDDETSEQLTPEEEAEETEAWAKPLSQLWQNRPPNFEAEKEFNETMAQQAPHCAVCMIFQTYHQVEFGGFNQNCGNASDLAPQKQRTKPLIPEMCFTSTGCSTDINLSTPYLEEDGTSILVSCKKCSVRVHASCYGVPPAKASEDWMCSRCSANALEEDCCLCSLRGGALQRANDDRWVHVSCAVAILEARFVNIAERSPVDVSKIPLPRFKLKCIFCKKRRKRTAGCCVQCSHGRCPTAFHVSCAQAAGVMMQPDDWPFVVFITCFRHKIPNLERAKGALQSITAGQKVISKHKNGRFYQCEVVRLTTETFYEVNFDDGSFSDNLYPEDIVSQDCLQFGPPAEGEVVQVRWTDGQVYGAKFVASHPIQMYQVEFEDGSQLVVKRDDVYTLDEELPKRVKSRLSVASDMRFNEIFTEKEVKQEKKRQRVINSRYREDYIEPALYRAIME
# Assay: qHTS Assay for Inhibitors of JMJD2A-Tudor Domain; also: nearly all actives have a fitted effect of over 50% in size
# Conditions: AlphaScreen JMJD2A-Tudor / H3K4me3 peptide binding; series mostly up to 114 µM
# Description: JMJD2A is a jumonji-domain-containing lysine demethylase that uses Fe(II) together with 2-OG to effect oxidative demethylation of histones. Methylation is one of many […] modification that affect epigenetic transcription. […] It is proposed that the functions of JmjD2A binding to the histones, is to maintain marks after they are installed and to spread the modifications by […], establishing a self-propagating cycle for rapid methylation over a large area of chromatin. […] Thus, small molecule targeting of the JMJD2A-tudor domain interaction with its target methylhistone mark is expected to enable sophisticated experiments probing the fine regulatory pathways leading to selective demethylation of a given methyllysine locus based on the methylation state of adjacent histone marks. A quantitative high throughput AlphaScreen has been developed to identify small molecule inhibitors based on a protocol published by NCGC and SGC [4].
# Although AlphaScreen has significant advantages with its utility in a variety of epigenetic target assays, the primary screening data provided in this deposition should be used with caution due to the prevalence of screening artifacts. The top compound concentration tested was high (>100uM) in this assay, which increases number of actives and potential artifacts. An AlphaScreen counterscreen is highly recommended to be run against any putative actives to eliminate non-specific artifacts. Alternatively, one can use other AlphaScreen assays in PubChem to filter out promiscuous hits.
# [1] Lee, J. et al. Distinct binding modes specify the recognition of methylated histone H3K4 and H4K20 by JMJD2A-tudor. Nat Struct Mol Biol. 15(1); 109-11. 2008. PMID: 18084306
# [2] Yasgar, et al. Compound Management for Quantitative High-Throughput Screening. JALA. 2008 Apr;13(2):79-89. PMID: 18496600
# [3] Inglese, et al. Quantitative high-throughput screening: a titration-based approach that efficiently identifies biological activities in large chemical libraries. Proc Natl Acad Sci. 1;103(31):11473-8. 2006. PMID: 16864780
# [4] Quinn et al. A homogeneous method for investigation of methyl-dependent protein-protein interactions in epigenetics. Nucleic Acids Res., 38(2):e11. 2010. PMID: […]
# [5] Baell,Holloway. New substructure filters for removal of pan assay interference compounds (PAINS) from screening libraries and for their exclusion in bioassays. J Med Chem. 53(7):2719-40. 2010. PMID: 20131845
# NIH Molecular Libraries Probe Production Network [MLPCN]
# NIH Chemical Genomics Center [NCGC]
# Structural Genomics Consortium (SGC)
# To each well of a 1,536w plate, 2ul of JMJD2A-Tudor (final 100nM) and 1ul biotinylated histone peptide methylated at Lys4 [b-H3(1-18)K4me3] (final 50nM) were added in 1x PBS buffer, pH 7.4, containing 0.01% Tween-20, using a nanoliter dispenser. Formation of a protein-peptide complex proceeded at room temperature for 30 min. A Kalypsys pin-tool transferred 23nl of library compound solution in DMSO to each well. Following a 30 min incubation of the protein-peptide complex with compounds at room temperature, a mixture of 40 µg/mL each streptavidin-coated donor and nickel chelate acceptor AlphaScreen beads (final 10 µg/mL) was added in a 1ul dispense for a final volume of 4ul, followed by a brief centrifugation (1000 rpm, 1 min). Plates were incubated protected from the light for 20 min at room temperature. Microplates were then read on an EnVision multilabel plate reader using the 1,536 plate HTS AlphaScreen aperture (excitation time 80 ms, measurement time 240 ms).
# Potency is read from the fitted curve at half-maximal effect.
row,SMILES,Potency
1,O=C(CN1C(=O)C2C3C=CC(C3)C2C1=O)NCCc1ccccc1Cl (centres undefined),inactive
2,CCc1n[nH]c(=S)n1/N=C/c1c[nH]c2ccc(Br)cc12,inactive
3,COc1ccc2nc(N3CCN(C(=O)c4ccc([N+](=O)[O-])o4)CC3)sc2c1,inactive
4,CCN(CC)c1cc(NC2CCCCC2)c2c3c(onc13)-c1ccccc1C2=O,8.91 µM (active)
5,COc1ccc(Cl)cc1NC(=O)c1sc2nc3c(cc2c1N)CN(C)CC3,inactive
6,O=C(COc1ccccc1[N+](=O)[O-])N/N=C/c1ccc[nH]1,inactive
7,CCN(CC)CCn1c2c(c(SCC(=O)Nc3nc4ccccc4s3)nc1=O)CCCC2,inactive
8,COc1ccc(Cn2ccnc2SCC(=O)NCc2ccco2)cc1,inactive
9,COc1cccc(C(=O)NCc2ccc3c(c2)CCN3C(=O)c2ccncc2)c1,inactive
10,COc1ccc(C2C(C#N)=C(N)Oc3n[nH]c(C)c32)cc1CN1CCN(c2ccc(F)cc2)CC1 (centres undefined),44.7 µM (active)
11,CCCC(C(=O)OCCN(CC)CC)(c1ccccc1)c1ccccc1,inactive
12,O=C(Nc1nnc(Cc2ccccc2)s1)c1cnccn1,50.1 µM (active)
13,COC(=O)c1cccc(Cn2nnc3sc4c(c3c2=O)CCC(C(C)(C)C)C4)c1 (centres undefined),inactive
14,CCOc1ccc(CCNC(=O)CN(c2ccc(C)cc2)S(=O)(=O)N(C)C)cc1OCC,inactive
15,COc1cccc(-n2c(=O)c3c(C)c(C(=O)N(C)C)sc3n(Cc3cccc(C)c3)c2=O)c1,inactive
16,COC(=O)c1ccc(C2C(C(=O)Nc3ccccc3)=C(C)Nc3nc4ccccc4n32)cc1 (centres undefined),inactive
17,Cc1ccc(-c2nn(CCC(=O)Nc3ccc(Cl)c(Cl)c3)c(=O)c3ccccc23)cc1,inactive
18,Cc1ccccc1OCCSc1nc2ccc(NC(=O)c3ccco3)cc2s1,inactive
19,CC(=O)c1ccc(N2CCN(c3nc4c(S(=O)(=O)c5ccccc5)nnn4c4ccc(Cl)cc34)CC2)cc1,inactive
20,CCC(C)(C)NC(=O)C(c1ccc(OC)cc1)N(C(=O)CCC(=O)Nc1cc(C)on1)c1ccc(OC)cc1OC (centres undefined),inactive
21,COc1ccc(CCNC(=O)c2c3c(nc4ccccc24)C(=O)N(C2CCCCC2)C3)cc1OC,inactive
22,CCOc1cc(C2c3c(-c4ccc(Br)cc4)n[nH]c3C(=O)N2c2ccc(Cl)cc2)ccc1O (centres undefined),inactive
23,Cc1sc2ncn(CC(=O)NCCN(C)C)c(=O)c2c1S(=O)(=O)N1CCC(C)CC1,22.4 µM (active)
24,COc1ccc(CCNC(=O)C(=O)NCC(c2ccco2)S(=O)(=O)c2cccs2)cc1OC (centres undefined),inactive
25,COc1ccc(C(=O)Nc2nonc2-c2ccc(OC)c(OC)c2)cc1Cl,inactive
26,COc1ccc(-c2c(C)c3ccc(O)c(CN4CCN(C)CC4)c3oc2=O)cc1OC,inactive
27,COc1ccc(Cc2nnc(N/N=C/c3ccccc3O)[nH]c2=O)cc1OC,28.2 µM (active)
28,Cc1ccc(C)c(NC(=O)C2CC(=O)N(C(C)C)C2)c1 (centres undefined),inactive
29,Cc1ccc(CN2COc3cc(C)c4c(oc(=O)c5ccccc54)c3C2)cc1,inactive
